Screens: PubChem BioAssay, National Center for Advancing Translational Sciences (NCATS)
Hits are enriched below; roughly 2.5% of the tested compounds scored in any of these assays.
Cruzain noTriton: qHTS Assay for Promiscuous and Specific Inhibitors of Cruzain (without detergent); purified cruzain, Z-FR-AMC fluorescence, no detergent; 2.3% of 200,000 active; Potency, µM, usual class: inhibitors; Cruzipain (Trypanosoma cruzi), P25779; note: nearly all actives have a fitted effect of over 40% in size
Target sequence (P25779 123-467 limits assumed): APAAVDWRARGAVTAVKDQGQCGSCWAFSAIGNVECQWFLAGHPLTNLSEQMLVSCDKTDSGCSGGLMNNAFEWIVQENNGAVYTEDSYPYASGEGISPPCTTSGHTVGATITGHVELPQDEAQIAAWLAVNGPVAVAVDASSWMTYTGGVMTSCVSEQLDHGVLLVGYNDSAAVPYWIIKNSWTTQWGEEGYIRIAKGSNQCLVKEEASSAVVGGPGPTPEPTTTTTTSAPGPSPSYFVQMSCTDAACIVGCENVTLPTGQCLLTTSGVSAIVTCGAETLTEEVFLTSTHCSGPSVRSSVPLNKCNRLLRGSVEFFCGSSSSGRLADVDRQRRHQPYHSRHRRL
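Detergent-free condition (0.00005% Triton X-100) in acetate buffer pH 5.5 with DTT. 1.5 nM enzyme and compound were pre-mixed 15 min, then 2 uM Z-FR-AMC substrate added; reaction progress from fluorescence change between first and third reads (60 s).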
Cruzain inh Det: qHTS Assay for Promiscuous and Specific Inhibitors of Cruzain (with detergent) | purified cruzain, Z-FR-AMC fluorescence, 0.01% Triton | Potency, µM, actives largely listed as inhibitors | Cruzipain (Trypanosoma cruzi), P25779 | 0.43% of 200,000 active; note: nearly all actives have a fitted effect of over 40% in size
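Detergent-containing run (0.01% Triton X-100) in acetate buffer pH 5.5 with 5 mM DTT: enzyme at 1.5 nM final, 15 min compound preincubation at room temperature, then 2 uM Z-FR-AMC substrate. Activity taken as 60 s fluorescence increase at 360/450 nm.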
Large screens that a line does not name were inactive. Calls come from the whole dose curve; as a rule, active = well fitted curve in the direction sought with a large enough effect; inconclusive = small, poorly fitted or top-dose-only effect, or another doubt; inactive = no such curve, though single readings can be large; an effect the other way counts as inactive or inconclusive.

CC(C)CC(NC(=O)C(CC(C)C)NC(=O)OC(C)(C)C)C(N)=O (configuration not stated)	Cruzain noTriton 16µM, Cruzain inh Det inconclusive
Cc1cn(C2OC(COC(=O)c3ccccc3)C(OC(=O)c3ccccc3)C2OC(=O)c2ccccc2)c(=O)[nH]c1=O (configuration not stated)	Cruzain noTriton inconclusive
Cc1ccc(-c2nc3ccccc3[nH]2)cc1NC(=O)c1sc2cc(Cl)ccc2c1Cl	Cruzain noTriton 7.9µM
c1ccc(CN2COc3c(ccc4c5c(ccc34)CN(Cc3ccccc3)CO5)C2)cc1	none
CCOC(=O)COc1ccc(/C=C(\C#N)c2nc3ccc(C)cc3[nH]2)cc1OC	Cruzain noTriton inconclusive
CC(C)(C)c1ccc(C(=O)NC(=S)Nc2sc3c(c2C#N)CCC3)cc1	Cruzain noTriton 10µM
O=C(/C=C1\NC2(CCCC2)Cc2ccccc21)C(=O)N/N=C/c1ccccc1O	Cruzain noTriton 25.1µM
Cc1ccc(-c2nnn(CC(=O)N(c3ccc(F)cc3)C(C(=O)NC(C)(C)C)c3ccco3)n2)o1 (configuration not stated)	none
O=C(NC(=S)Nc1ccc(N2CCCCC2)c(Cl)c1)c1ccc2c(c1)OCCO2	Cruzain noTriton 25µM
CC(C)C(O)(C(C)C)C(C)C	none
CCOC(=O)CCc1nc2ccccc2[nH]1	none
O=C(O)c1ccccc1NC(=O)N1c2ccccc2Sc2ccccc21	none
C=CCSc1nnc2c(n1)OC=Nc1ccc(Br)cc1-2	Cruzain noTriton 25.1µM
CCCn1c(NC(=S)Nc2ccccc2)nc2ccccc21	none
Cc1cc(C)cc(NC(=O)c2sc3nc(-c4ccccc4)cn3c2C)c1	Cruzain noTriton inconclusive
O=C(CSc1nc(O)cc(=O)n1-c1ccccc1)Nc1ccc2c3c(cccc13)CC2	Cruzain noTriton inconclusive, Cruzain inh Det 25.1µM
CCOc1ccc(S(=O)(=O)c2c(C(=O)c3ccc(C)cc3)cnc3cc4c(cc23)OCCO4)cc1	Cruzain noTriton 6.3µM
Cn1cnc2c(=O)oc3ccc(S(=O)(=O)Nc4ccc(F)cc4)cc3c21	none
N#Cc1nc(Cc2cccc3ccccc23)oc1N1CCN(c2ccccc2)CC1	Cruzain noTriton 7.9µM
COc1ncc2nc(-c3ccccc3)c(=O)n(C)c2n1	none
COc1ccc(C2=C(C)C(N3CCC(C(=O)NCc4ccco4)CC3)=NS2(=O)=O)cc1	none
Cc1nc(NC(=O)CC(C)C)sc1-c1csc(Nc2ccc(Cl)cc2Cl)n1	Cruzain noTriton 16µM
NCCOC[C@H](N)C(=O)O	none
Cc1ccc(NC(=O)c2nnn(Cc3ccccc3)c2N)cc1C	none
CCC(CC)C(=O)Nc1ccccc1C(=O)OCc1cc(=O)n2nc(C3CCCCC3)sc2n1	none
Cc1ccc(CN2C(=O)C(=O)c3cc(Br)cc(C)c32)cc1	none
Cc1cccc(CSc2nc(N)c(C#N)c(-c3cccs3)c2C#N)c1	Cruzain noTriton 25µM
CCc1noc(-c2ccc(N3CCCCC3)c([N+](=O)[O-])c2)n1	none
CCc1cccc(NC(=O)Cn2c(C(=O)OC)cc3sc(Cl)cc32)c1	none
COc1cccc(-c2csc(-c3c(N)c(C(=O)c4ccccc4)n4ccccc34)n2)c1	Cruzain noTriton 7.9µM
CCOc1ccc2ncc3c(-c4ccc(C)cc4)nn(-c4cccc(F)c4)c3c2c1	none
Cc1ccc(Nc2ncnc3onc(C)c23)cc1Cl	none
O=C(/C=C\Nc1cccc(F)c1)c1ccc2c(c1)OCO2	Cruzain noTriton 25µM
O=C1CSC(c2nn(-c3ccccc3)cc2-c2cc3ccccc3oc2=O)N1Cc1ccco1 (configuration not stated)	Cruzain noTriton inconclusive, Cruzain inh Det 25µM
COc1ccccc1/C=C(/CC(=O)NCc1ccc2c(c1)OCO2)c1nc2ccccc2s1	Cruzain noTriton 15.8µM
Cc1ccc2nc(NC(=O)c3ccc(-c4nc5ccccc5s4)s3)sc2c1	Cruzain noTriton 4µM
COc1ccc(-c2c(C#N)c(SCC(=O)Nc3ccccc3C)nc(C)c2C(=O)Nc2ccc(Cl)cc2)cc1	none
O=C1CS(=O)(=O)C2(C(=O)N(Cc3ccc(F)cc3)c3ccccc32)N1c1cccc(C(F)(F)F)c1 (configuration not stated)	Cruzain noTriton inconclusive
COc1ccccc1-c1ccc(/C=C2/C=C(CC(C)C)OC2=O)o1	Cruzain noTriton 31.6µM
CCCCCCCCCCCCCCCC(=O)N[C@@H](COP(=O)(O)O)C(=O)O	Cruzain noTriton inconclusive
Cc1ccc(NC(=O)c2cc(CN3CCOCC3)on2)cc1Cl	none
CCOc1ccccc1Nc1sc(C(=O)c2ccccc2)c(N)c1C(=O)Nc1ccccc1	Cruzain noTriton inconclusive
CN1CCN(c2ncncc2-c2cccnc2)CC1	none
CC1(C)N=C(N)N=C(N)N1c1cccc(OCc2cccc(N)c2)c1	none
CCOC(=O)c1cc(-c2ccc(OC)cc2)n(CCC(=O)NCCc2ccccc2)c1C	Cruzain noTriton inconclusive
CC(=O)[O-].CC(=O)[O-].O.O.[Cd+2]	none
Cc1ccc(SCCNC(=O)CN(c2ccccc2)S(=O)(=O)N(C)C)cc1	none
CC1CCN(CC(=O)Nc2sc3c(c2C#N)CCC3)CC1	none
O=C(Nc1ccccc1Cl)c1ccc(F)c(S(=O)(=O)NCc2ccc(Cl)c(Cl)c2)c1	Cruzain noTriton inconclusive
O=C(Nc1ccc2oc(-c3ccc4ccccc4c3)nc2c1)c1ccc2c(c1)OCCO2	Cruzain noTriton 10µM
COc1ccc(N2CCC(CNC(=S)Nc3cccc(C)c3)C2)cc1 (configuration not stated)	none
CN(C)C(=O)COc1ccc2cc(-c3ccccc3)c(=O)oc2c1	Cruzain noTriton inconclusive, Cruzain inh Det 28µM
COc1ccc(-n2c(=O)c3ccc(C(=O)NCc4ccc(C)cc4)cc3n(CC(=O)Nc3cccc(F)c3)c2=O)cc1	none
CC(Sc1nnc(NCc2ccccc2)s1)C(=O)Nc1ccc2c(c1)C(=O)c1ccccc1C2=O (configuration not stated)	Cruzain noTriton 32µM
Cc1ccc(NC(=S)/N=C(\N)Nc2nc(C)c3ccccc3n2)cc1C	Cruzain noTriton inconclusive
N=C(N)SCCSC(=N)N	none
Cc1ccc(/C=C/c2onc(C)c2S(=O)(=O)N2CCC(C(=O)N3CC(C)Oc4ccccc43)CC2)cc1 (configuration not stated)	none
O=C(N/N=C/c1cccc(F)c1)c1c(O)c2c([nH]c1=O)CCCC2	Cruzain noTriton 20µM
CCCn1c(CNC(=O)c2cccs2)nc2ccccc21	none
COc1ccccc1N1CCN(C(=O)CCn2cnc3onc(-c4ccc(F)cc4)c3c2=O)CC1	none
O=C(O)CSCCc1ccccc1	none
O=C(O)c1cncc(C(=O)O)c1	none
CC1Cc2ccccc2N1C(=O)CSc1nnc(NC(=O)Cc2cccs2)s1 (configuration not stated)	Cruzain noTriton 25µM, Cruzain inh Det 16µM
Nc1cc(S(=O)(=O)O)ccc1O	none
COc1ccc(Cl)cc1Nc1ccc2cc(S(=O)(=O)N3CCCCC3)ccc2n1	Cruzain noTriton 25.1µM
O=C(COc1ccccc1)Nc1ccc2c(c1)Cc1cc(NC(=O)COc3ccccc3)ccc1-2	Cruzain noTriton 2.51µM
CC(C)c1nn2c(=O)cc(COC(=O)c3ccccc3NC(=O)C3CCCCC3)nc2s1	none
